Data reported in PubChem BioAssay.
Active and inactive are the calls of the source.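 The calls were made as follows, unless noted: active = inhibition at or above 50% at 10 µM; inactive = inhibition below 50%.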 Where a SMILES comes first, the peptide text is derived from it.

Columns and labels:
[1] = inhibitors of TNFa-induced NFkB p65 translocation, primary screen, imaging, HUVEC, MLSMR starter and 10KST1 sets (AID 438;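 active = inhibition above 20% together with a positive visual image hit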;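 also: compound added about 3h40 before a 20 min TNFalpha stimulation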;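 as to inhibition: signal is the nuclear over cytoplasmic p65 intensity ratio per well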); settings: HUVEC TNFa-induced p65 nuclear translocation; cell count: measured here: nuclei count (cytotoxicity indicator), at 2.08 µM; inhibition: at 2 µM, stronger effect = higher value, 0% TNFa-plus-vehicle, 100% no-TNFa wells
[2] = inhibitors of mutant huntingtin aggregation, primary screen, imaging, exon1htt(103Q)mCFP cells, high-content imaging (AID 483;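 active = visual image review flags a hit and inhibition of aggregation exceeds 20%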;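 also: compound exposure lasted 3 days before fixation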;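 as to nuclei count: percent of the per-plate median nuclei count of sample wells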); settings: exon1htt(103Q)mCFP cell line, aggregate imaging, at 2 µM; inhibition of aggregation: stronger effect = higher value; nuclei count: measured here: cell count, toxicity
[3] = inhibitors of E-selectin induction by TNFa, primary screen, imaging, HUVEC, immunofluorescence, MLSMR starter and 10KST1 sets (AID 487;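 active = visually confirmed hit in the image check and inhibition above 20%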;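 as to inhibition: signal is fraction of cell area covered by stained E-selectin grains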;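 as to nuclei count: 100% = median nuclei count of all wells on the same plate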); settings: HUVEC TNFalpha-induced E-selectin immunofluorescence imaging, at 2 µM; inhibition: stronger effect = higher value; nuclei count: measured here: cell number, toxicity
[4] = biological target: Voltage-gated potassium channel subunit beta-2 (Rattus norvegicus) (UniProt P62483); test: KvBeta enzyme negative modulators, primary screen, biochemical, NADPH fluorescence (AID 622;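 active = fluorescence slope higher than the sample average by over 3 SD, cut at about -0.22 in these data, passing the limit was not always enough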;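 also: slope of raw intensity against log time taken from 70 to 1610 s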); settings: recombinant KvBeta, 4-cyanobenzaldehyde reduction, at 10 µM, stronger effect = higher value
Chain of Voltage-gated potassium channel subunit beta-2 (Rattus norvegicus) (P62483 whole entry, looked up): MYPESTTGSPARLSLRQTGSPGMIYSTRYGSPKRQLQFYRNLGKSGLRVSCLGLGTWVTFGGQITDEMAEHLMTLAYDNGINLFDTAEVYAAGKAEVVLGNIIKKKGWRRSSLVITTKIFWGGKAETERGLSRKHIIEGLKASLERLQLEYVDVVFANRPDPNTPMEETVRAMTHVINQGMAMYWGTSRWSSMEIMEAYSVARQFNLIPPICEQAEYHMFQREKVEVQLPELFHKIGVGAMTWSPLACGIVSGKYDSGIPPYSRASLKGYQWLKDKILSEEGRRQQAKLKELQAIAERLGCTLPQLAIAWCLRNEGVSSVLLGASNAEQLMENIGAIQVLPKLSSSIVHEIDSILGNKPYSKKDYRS

[5] = biological target: Voltage-gated potassium channel subunit beta-2 (Rattus norvegicus) (UniProt P62483); test: KvBeta positive modulators, primary screen, biochemical, NADPH fluorescence (AID 623;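 active = NADPH fluorescence slope more negative than the mean of all samples by about 3 SD, 99.7% confidence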;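 also: fluorescence intensity change per second fitted from 20 to 320 s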); settings: Recombinant KvBeta, NADPH fluorescence decrease slope, 10 min; at 10 µM; stronger effect = lower value
[6] = biological target: Alpha-2C adrenergic receptor (Homo sapiens) (UniProt P18825); test: modulators of alpha2C/GIRK thallium flux, primary screen, cell-based, HEK293 alpha2C/GIRK1/2 (AID 624;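 active = fluorescence slope after compound addition differing from the mean of all screened samples at 99.7% confidence, in either direction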;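 also: slope of fluorescence ratio to pre-addition baseline per second over 15 to 24 s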); settings: thallium flux BTC fluorescence, at 10 µM, actives lie on both sides
Chain of Alpha-2C adrenergic receptor (Homo sapiens) (P18825 whole entry, looked up): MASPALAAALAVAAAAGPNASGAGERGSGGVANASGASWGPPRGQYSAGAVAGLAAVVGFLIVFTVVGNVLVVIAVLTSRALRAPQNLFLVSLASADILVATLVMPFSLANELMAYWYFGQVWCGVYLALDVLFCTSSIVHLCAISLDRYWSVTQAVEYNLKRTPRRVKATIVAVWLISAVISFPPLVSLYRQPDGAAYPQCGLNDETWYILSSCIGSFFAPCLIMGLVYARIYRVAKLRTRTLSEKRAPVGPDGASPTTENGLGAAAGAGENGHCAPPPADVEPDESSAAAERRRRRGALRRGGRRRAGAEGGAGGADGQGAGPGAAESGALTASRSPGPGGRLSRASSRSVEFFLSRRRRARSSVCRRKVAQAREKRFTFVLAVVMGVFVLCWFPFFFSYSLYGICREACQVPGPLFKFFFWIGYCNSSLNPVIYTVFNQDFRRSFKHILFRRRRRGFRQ

[7] = inhibitors of Sendai virus-induced IRF3 signaling, primary screen, TLR/RLR signaling modifier project, cell-based, Sendai virus stimulus, luciferase, 10K MLSCN set (AID 602276); settings: HEK293 RL24 IRF3 luciferase reporter, at 10 µM, stronger effect = higher value;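 also: firefly luciferase from ISG56 promoter only with Renilla not read in this screen; 0% = Sendai virus plus DMSO and 100% = medium plus DMSO without virus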
[8] = inhibitors of poly I:C-induced TLR3 signaling, primary screen, cell-based, poly I:C stimulus, luciferase, 10K MLSCN set (AID 602277;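 active = inhibition of the reporter signal at or above 50%; inactive = inhibition below 50%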); settings: HEK293-TLR3 RL24 IRF3 luciferase reporter, at 10 µM, stronger effect = higher value

Compound	cell count [1]	inhibition [1]	inhibition of aggregation [2]	nuclei count [2]	inhibition [3]	nuclei count [3]	fluorescence slope [4]	NADPH fluorescence slope [5]	slope [6]	inhibition [7]	inhibition [8]
CC(=O)OC1c2ccccc2C(=O)N1Cc1ccccc1Cl (stereo not drawn)	468	-2.8% (inactive)	34% (inactive)	61%	-13.3% (inactive)	106%	-0.552 (inactive)	-4.6e-05 (inactive)	0.00651 (inactive)	4.84% (inactive)	27.6% (inactive)
O=C(Nn1cnnc1)C1Cc2ccccc2CN1S(=O)(=O)c1ccc(F)cc1 (stereo not drawn)	326	-6.7% (inactive)	7.4% (inactive)	95.2%	0.9% (inactive)	95.6%	-0.481 (inactive)	-2.7e-05 (inactive)	0.00658 (inactive)	14.1% (inactive)	24.9% (inactive)
CC1(C)COCN1S(=O)(=O)c1ccc(C(=O)Nc2nnc(-c3ccc(Cl)s3)o2)cc1	440	10.8% (inactive)	-2.8% (inactive)	98.3%	-26.4% (inactive)	93.8%	-0.545 (inactive)	1.8e-05 (inactive)	0.00616 (inactive)	49.1% (inactive)	36.9% (inactive)
CCOC(=O)c1[nH]c(CSc2nnc(-c3ccc(OC)cc3)o2)c(C(=O)OCC)c1C	609	1.4% (inactive)	-12.6% (inactive)	124%	-39.2% (inactive)	119%	-0.304 (inactive)	-5.8e-05 (inactive)	0.00625 (inactive)	7.64% (inactive)	24.1% (inactive)
COc1ccc(C(=O)Nc2cccc(-c3nc4ncccc4o3)c2C)cc1OC	729	-44.9% (inactive)	-4.4% (inactive)	96.1%	-22.4% (inactive)	109%	-0.562 (inactive)	1.4e-05 (inactive)	0.00564 (inactive)	-16.3% (inactive)	-34.5% (inactive)
O=C1CCCCCN1CSc1nc2ccccc2s1	686	-17.2% (inactive)	-3.1% (inactive)	106%	7.2% (inactive)	97.6%	-0.433 (inactive)	-0.000138 (inactive)	0.00664 (inactive)	18.8% (inactive)	27.7% (inactive)
CCCNC(=O)CS(=O)(=O)Cc1nc(-c2cccc(OC)c2)oc1C	781	3.5% (inactive)	12.5% (inactive)	99.7%	-52% (inactive)	127%	-0.543 (inactive)	4.4e-05 (inactive)	0.007 (inactive)	9.03% (inactive)	-7.6% (inactive)
Cc1cc(C)nc(NC2=NCC(=O)N2c2ccccc2Br)n1	899	-1.7% (inactive)	-2.1% (inactive)	92.9%	-29.3% (inactive)	115%	-0.4 (inactive)	9.8e-06 (inactive)	0.00564 (inactive)	17.3% (inactive)	40.3% (inactive)
C=C(C)Cn1c(-c2ccccc2)nc2ccccc21	326	-5.5% (inactive)	-4.2% (inactive)	113%	-17.6% (inactive)	104%	-0.512 (inactive)	-5.5e-05 (inactive)	0.00476 (inactive)	14.4% (inactive)	2.46% (inactive)
O=C(OC1CCOC1=O)c1ccc(S(=O)(=O)N2CCCCCC2)cc1 (stereo not drawn)	466	1.1% (inactive)	-2.3% (inactive)	92.8%	-116% (inactive)	97.1%	-0.329 (inactive)	7.8e-06 (inactive)	0.00585 (inactive)	5.47% (inactive)	14.9% (inactive)
COc1ccc(C(=O)Nc2nc(C)c(C(=O)N(C)C)s2)cc1OC	435	2.8% (inactive)	5.4% (inactive)	102%	-16.9% (inactive)	91.8%	-0.461 (inactive)	2.3e-06 (inactive)	0.00371 (inactive)	-7.68% (inactive)	-30.5% (inactive)
O=C(c1ccco1)N1CCN(C(=O)c2cc3c(s2)-c2ccccc2OC3)CC1	684	-5% (inactive)	-23% (inactive)	131%	4.9% (inactive)	102%	-0.0429 (inactive)	3.2e-05 (inactive)	0.00801 (inactive)	-15% (inactive)	-25.8% (inactive)
CCOC(=O)c1cc2sc(C)cc2n1CC(=O)Nc1cccc(C)c1C	556	7.5% (inactive)	23.7% (inactive)	109%	-44.9% (inactive)	116%	-0.342 (inactive)	-3.2e-05 (inactive)	0.00758 (inactive)	-2.4% (inactive)	12.7% (inactive)
CCOc1ccc(OCCCCN(C)C)cc1	386	1.8% (inactive)	5.3% (inactive)	110%	-111% (inactive)	104%	-0.299 (inactive)	-6.7e-06 (inactive)	0.00564 (inactive)	8.3% (inactive)	27.7% (inactive)
COC(=O)c1ccccc1NS(=O)(=O)c1ccc(F)cc1	609	2.4% (inactive)	-3% (inactive)	99.4%	-22.1% (inactive)	114%	-0.523 (inactive)	-3.8e-05 (inactive)	0.00602 (inactive)	9.83% (inactive)	17.7% (inactive)
COc1cccc2sc(NC(=O)c3ccc(S(=O)(=O)N4CCOCC4)cc3)nc12	357	0.5% (inactive)	8.5% (inactive)	74.7%	-21% (inactive)	104%	-0.289 (inactive)	-2.5e-05 (inactive)	0.00479 (inactive)	10.2% (inactive)	9.3% (inactive)
Cc1cc(NC(=O)COc2cccc(Oc3ccccc3)c2)no1	327	-0.9% (inactive)	-11.4% (inactive)	80.8%	-61% (inactive)	106%	-0.375 (inactive)	-7.6e-05 (inactive)	0.0048 (inactive)	10.8% (inactive)	30.5% (inactive)
CCC(C)(C)n1nnnc1C(c1ccc(OC)c(OC)c1)N1CCN(c2ccc(F)cc2)CC1 (stereo not drawn)	406	4% (inactive)	-1% (inactive)	96.8%	10.4% (inactive)	106%	-0.442 (inactive)	-2.6e-05 (inactive)	0.00413 (inactive)	14% (inactive)	43.5% (inactive)
CC(Oc1ccc(Cl)cc1Cl)C(=O)Nc1ncccn1 (stereo not drawn)	433	2.5% (inactive)	-1% (inactive)	102%	51.5% (inactive)	124%	-0.409 (inactive)	9.1e-05 (inactive)	0.006 (inactive)	-4.61% (inactive)	-6.91% (inactive)
C/C(=C\c1ccco1)C1C(C#N)=C(N)OC2=C1C(=O)CC(C)(C)C2 (stereo not drawn)	595	-9.1% (inactive)	11.6% (inactive)	96.3%	-87.8% (inactive)	106%	-0.303 (inactive)	-6.3e-05 (inactive)	0.00426 (inactive)	15.4% (inactive)	18.7% (inactive)
Fc1ccc(-c2ccc(-c3nn4c(-c5ccco5)nnc4s3)o2)cc1	243	-2.4% (inactive)	1.7% (inactive)	92.7%	-25.8% (inactive)	101%	-0.394 (inactive)	-3e-05 (inactive)	0.00935 (inactive)	-5.55% (inactive)	-13.1% (inactive)
CC1(C)CC(=O)CC(C2(O)C(=O)N(Cc3ccccc3)c3ccccc32)O1 (stereo not drawn)	500	-2.4% (inactive)	-3.9% (inactive)	82.2%	-9.4% (inactive)	120%	-0.548 (inactive)	1.3e-05 (inactive)	0.00527 (inactive)	-9.58% (inactive)	-5.31% (inactive)
CCCC(NC(=O)CNC(=O)C(C)(C)C)C(=O)O (stereo not drawn) (HELM PEPTIDE1{[CC(C)(C)C(=O)[*:2]].G.[CCCC(N[*:1])C(=O)O]}$$$$V2.0)	678	0.5% (inactive)	12.5% (inactive)	104%	63.7% (inactive)	97.4%	-0.499 (inactive)	-1.3e-05 (inactive)	0.00543 (inactive)	14.8% (inactive)	11.8% (inactive)
Cc1cc(C(=O)NCc2cccnc2)no1	337	4.2% (inactive)	6.9% (inactive)	105%	7.8% (inactive)	102%	-0.5 (inactive)	-8.2e-06 (inactive)	0.00709 (inactive)	11.1% (inactive)	14.3% (inactive)
COc1ccc(S(=O)(=O)N2CCSC2c2ccccc2)cc1 (stereo not drawn)	449	-3.1% (inactive)	-10.4% (inactive)	106%	-84.6% (inactive)	97.9%	-0.463 (inactive)	-3.5e-05 (inactive)	0.00496 (inactive)	-1.99% (inactive)	22.7% (inactive)
CC1CCN(C(=O)CSc2nc3ccccc3[nH]2)CC1	761	0.5% (inactive)	1.8% (inactive)	110%	75.2% (active)	88.9%	-0.359 (inactive)	-9.6e-06 (inactive)	0.00679 (inactive)	-38.7% (inactive)	-116% (inactive)
CC1(C)CC(=O)C2=C(C1)OC(N)=C(C#N)C2C1CC=CCC1 (stereo not drawn)	569	2.4% (inactive)	1.3% (inactive)	119%	-52% (inactive)	89.2%	-0.556 (inactive)	-1.7e-05 (inactive)	0.00554 (inactive)	16% (inactive)	22.1% (inactive)
O=C(Nc1ccc(Br)cc1F)c1sccc1-n1cccc1	616	-12.7% (inactive)	-18.9% (inactive)	103%	-10.6% (inactive)	110%	-0.397 (inactive)	-3.4e-05 (inactive)	0.00385 (inactive)	-1.64% (inactive)	-17.5% (inactive)
